# PubChem BioAssay (NCATS)
# Records with an inconclusive call do not appear. Unmarked numbers belong to inactive results. Activity calls are given as the source filed them. Calls follow the shape of the dose curve; as a rule, active = well fitted inhibition curve with a large enough effect; inconclusive = small, poorly fitted or top-dose-only effect; inactive = flat fitted curve, though single readings scatter. Where a SMILES comes first, the peptide text is derived from it. Bridges are numbered along the chain shown (N, C = ends).
# Key:
# HaCat [1] = test: Cytotoxic Profiling of Annotated Libraries Using Quantitative High-Throughput Screening (AID 1296008); conditions: Five cell lines viability, CellTiter-Glo ATP luminescence, 48-72 h; max response: stronger effect = lower value; as to max response: % is scaled to controls: 0 for no effect and ±100 for the full control effect
# How it was run: (§1)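 Cytotoxicity was measured as CellTiter-Glo ATP luminescence, read after 10 min at room temperature. Compound treatment of the cells lasted 48 or 72 hr at 37 degrees Celsius in a qHTS format.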
# KB-3-1 = test: as above; conditions: Five cell lines viability, CellTiter-Glo ATP luminescence, 48-72 h; max response: stronger effect = lower value
# How it was run: as §1
# HEK293T = test: qHTS assay to identify novel small-molecules to repurpose for Merkel cell carcinoma treatment (AID 1296009); conditions: MCC and control cell lines, CellTiter-Glo viability, 72 h
# How it was run: (§2)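 72 hr, 37 degree celsius; NPC 8-pt / MIPE 11-pt dose response; compound pinned in DMSO; CellTiter-Glo, 10 min RT, luminescence; normalized to no-cell and DMSO controls.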
# NIH3T3 = test: Cytotoxic Profiling of Annotated Libraries Using Quantitative High-Throughput Screening (AID 1296008); conditions: Five cell lines viability, CellTiter-Glo ATP luminescence, 48-72 h; max response: stronger effect = lower value; as to max response: % is scaled to controls: 0 for no effect and ±100 for the full control effect
# How it was run: as §1
# HACAT [2] = test: qHTS assay to identify novel small-molecules to repurpose for Merkel cell carcinoma treatment (AID 1296009); conditions: MCC and control cell lines, CellTiter-Glo viability, 72 h; at 44.8 µM (top of the series) unless noted
# How it was run: as §2
# Also: nearly all actives have a fitted effect of over 60% in size.
# Potency is read from the fitted curve at half-maximal effect.
structure (smiles),measurement,setting,value
C=C1C(=O)O[C@@H]2/C=C(\CO)CC/C=C(/C=O)C[C@H](O)[C@@H]12,max response,HaCat [1],-0.314%
same,outcome,KB-3-1,inactive
same,Potency,HEK293T,18.4 µM (active)
COC(=O)c1sccc1S(=O)(=O)Nc1ccc(Nc2ccccc2)cc1OC,outcome,HaCat [1],inactive
same,max response,KB-3-1,-21.5%
same,max response,NIH3T3,1.31%
same,outcome,HACAT [2],inactive
O=C(Nc1ccc(C(F)(F)F)cn1)N1CCN(c2ncccc2C(F)(F)F)CC1,outcome,HaCat [1],inactive
same,max response,KB-3-1,-14.9%
same,max response,NIH3T3,-8.79%
same,outcome,HACAT [2],inactive
O=C(CCl)Nc1cccc(NC2=NS(=O)(=O)c3ccccc32)c1,outcome,HaCat [1],inactive
same,Potency,KB-3-1,14.6 µM (active)
same,outcome,HACAT [2],inactive
C=CCc1ccc(OC(C)Cc2ccc(OC)c(OC)c2)c(OC)c1 (configuration not stated),outcome,HaCat [1],inactive
same,max response,KB-3-1,-25.6%
same,max response,NIH3T3,-6.99%
same,outcome,HACAT [2],inactive
C[C@@H](c1ccc2nccn2c1)n1nnc2ncc(-c3cnn(C)c3)nc21,max response,HaCat [1],-13%
same,max response,NIH3T3,-14.7%
C/C=C(\C)[C@@H]1C(C)=C[C@@H]2[C@H]([C@@H]1/C=C/C=C/C(=O)O)[C@@H](C)CC[C@@H]2O,outcome,HaCat [1],inactive
same,Potency,KB-3-1,8.05 µM (active)
same,outcome,HACAT [2],inactive
CC[N+]1(C/C2=C/CCCCCC2)CCC(NC(=O)C2c3cc(Cl)ccc3Oc3ccc(Cl)cc32)CC1 (configuration not stated),max response,HaCat [1],-26%
same,outcome,NIH3T3,inactive
Cc1ccc(-c2cn3c4c(sc3n2)CCCC4)cc1,outcome,HaCat [1],inactive
same,max response,KB-3-1,-4.88%
same,max response,NIH3T3,-12.5%
same,outcome,HACAT [2],inactive
CC[C@H]1OC(=O)[C@H](C)[C@@H](O[C@H]2C[C@@](C)(OC)[C@@H](O)[C@H](C)O2)[C@H](C)[C@@H](O[C@H]2O[C@H](C)C[C@H](N(C)C)[C@H]2O)[C@](C)(O)C[C@@H](C)C(=O)[C@H](C)[C@@H](O)[C@]1(C)O,outcome,HaCat [1],inactive
same,max response,KB-3-1,8.4%
same,outcome,HACAT [2],inactive [at 17.4 µM]
COc1ccc(-c2csc(NC(=O)[C@H]3CCCCN3S(=O)(=O)c3ccc(C)cc3)n2)cc1,outcome,HaCat [1],inactive
same,max response,KB-3-1,-25.1%
same,outcome,HACAT [2],inactive
C=C(C(=O)O[C@H]1C/C(C)=C/CC/C(CO)=C/[C@H]2OC(=O)C(=C)[C@H]12)C(O)CO (some centres not stated),outcome,HaCat [1],inactive
same,max response,KB-3-1,-10.8%
same,outcome,HACAT [2],inactive
Cc1cc(C(=O)Nc2cc(Oc3ccc4nc(NC(=O)C5CC5)cn4n3)ccc2C)n(C)n1,Potency,HaCat [1],18.4 µM (active)
same,Potency,NIH3T3,5.17 µM (active)
O=C(Nc1ccc2[nH]c(=O)oc2c1)C(=O)N1CCC(Cc2ccc(F)cc2)CC1,max response,HaCat [1],4.96%
same,max response,NIH3T3,-23.6%
C=CC(=O)N1CCC(Oc2cc3c(Nc4ccc(Cl)c(Cl)c4F)ncnc3cc2OC)CC1,max response,HaCat [1],-116%
same,Potency,NIH3T3,14.6 µM (active)
C/C=C(\C)C(=O)O[C@@H]1[C@@H](C)[C@]2(O)[C@@H]3C=C(C)C(=O)[C@H]3CC(CO)=C[C@H]2C2C(C)(C)[C@@]21OC(=O)C(C)CC (some centres not stated),outcome,HaCat [1],inactive
same,max response,KB-3-1,0.342%
same,max response,NIH3T3,4.54%
same,outcome,HACAT [2],inactive [at 17.4 µM]
Cc1cnc(-c2ccccc2C(C)C)nc1NCc1ccc(-n2ccnn2)cc1,max response,HaCat [1],-29.3%
same,max response,NIH3T3,-17%
CC[C@H](C(=O)Nc1ccccc1N1CCCC1)c1ccccc1,max response,HaCat [1],-11.1%
same,max response,NIH3T3,-0.387%
COc1ccc(-c2ccccc2)cc1NS(=O)(=O)c1cc(Cl)cc(Cl)c1O,outcome,HaCat [1],inactive
same,max response,KB-3-1,4.02%
same,outcome,HACAT [2],inactive [at 17.4 µM]
Cc1ccc(C)c(NS(=O)(=O)c2cc(C(=O)Nc3ccccc3-c3ccccc3)ccc2C)c1,max response,HaCat [1],-22.2%
same,max response,NIH3T3,-13.7%
CC(=O)O[C@@H]1C2=C(O)C(=O)[C@](C)(OC(C)=O)C(=O)C2=CO[C@@]12O[C@@H](C)CC[C@H]2OC(C)=O,outcome,HaCat [1],inactive
same,outcome,KB-3-1,inactive
same,max response,NIH3T3,-10.7%
same,outcome,HACAT [2],inactive [at 17.4 µM]
C=C1C(=O)OC2C1CCC1(C)C(O)CC=C(C)C21 (configuration not stated),outcome,HaCat [1],inactive
same,max response,KB-3-1,0.514%
same,outcome,NIH3T3,inactive
same,outcome,HACAT [2],inactive
C=C1C(=O)O[C@@H]2C=C(COC(C)=O)CC/C=C(\CO)CC[C@@H]12,outcome,HaCat [1],inactive
same,max response,KB-3-1,7.74%
same,max response,NIH3T3,-6.09%
same,outcome,HACAT [2],inactive
O=c1nc(-c2ccccn2)sc2ccccc12,outcome,HaCat [1],inactive
same,max response,KB-3-1,3.79%
same,outcome,HACAT [2],inactive
NC(=O)c1ccccc1Nc1ccnc(Nc2cccc(O)c2)n1,Potency,HaCat [1],5.8 µM (active)
same,Potency,NIH3T3,7.31 µM (active)
C=C1C(=O)O[C@@H]2/C=C(\C)CC/C=C(\C)CC[C@@H]12,outcome,HaCat [1],inactive
same,max response,KB-3-1,-12.1%
same,outcome,HACAT [2],inactive
C=CC(=O)Nc1cc(-n2c(=O)ccc3cnc4ccc(-c5ccc(NS(C)(=O)=O)cc5)cc4c32)ccc1C,max response,HaCat [1],-9.43%
same,max response,NIH3T3,-11.5%
Cc1ccc(F)cc1S(=O)(=O)N[C@@H]1CCN(Cc2ccc(OC(C)C)cc2)C1,max response,HaCat [1],-5.2%
same,max response,NIH3T3,-14.7%
O=C(NCc1cccs1)c1cc2nc(-c3ccco3)cc(C(F)(F)Cl)n2n1,outcome,HaCat [1],inactive
same,max response,KB-3-1,3.07%
same,max response,NIH3T3,-24.5%
same,outcome,HACAT [2],inactive
C=C1CC[C@@H]2[C@](C)(CO)[C@H](O)CC[C@@]2(C)[C@@H]1C/C=C1/C(=O)OCC1OC(=O)/C(=C/CO)C(O)C[C@@H]1C(=C)CC[C@@H]2[C@](C)(CO)[C@H](O)CC[C@]21C (some centres not stated),outcome,HaCat [1],inactive
same,outcome,KB-3-1,inactive
same,outcome,HACAT [2],inactive [at 17.4 µM]
COc1ccccc1N1CCN(CC[C@@](C)(C(=O)C2CCCCC2)c2ccccc2)CC1,max response,HaCat [1],-16.7%
same,max response,NIH3T3,-6.96%
CC12CCC(OC3OC(CO)C(O)C(O)C3OC3OC(CO)C(O)C(O)C3O)CC1CCC1C2CCC2(C)/C(=C3/COC(=O)C3)CCC12O (configuration not stated),max response,HaCat [1],-19.3%
same,max response,NIH3T3,-1.69%
C=C1CC[C@@H](O)[C@]2(C)C[C@H]3OC(=O)C(=C)[C@H]3CC12 (some centres not stated),outcome,HaCat [1],inactive
same,max response,KB-3-1,1.13%
same,outcome,HACAT [2],inactive
Cc1cc(-c2cc(OC(=O)c3ccccc3)ccc2Cl)cc2nnc(Nc3ccc(OCCN4CCCC4)cc3)nc12,max response,HaCat [1],3.59%
same,max response,NIH3T3,-28.4%
O=C(N[C@@H]1CCCc2c1cnn2-c1ccc(F)cc1F)c1ccccn1,max response,HaCat [1],-21.6%
same,max response,NIH3T3,3.41%
COC(=O)c1ccc2c(c1)nc(NC(=O)c1ccccc1)n2CCCc1ccccc1,outcome,HaCat [1],inactive
same,max response,NIH3T3,1.52%
same,outcome,HACAT [2],inactive
O=S(=O)(c1ccc(Cl)cc1)N1CCN(c2ccnc3cc(Cl)ccc23)CC1,outcome,HaCat [1],inactive
same,max response,NIH3T3,3.17%
same,outcome,HACAT [2],inactive
O=C(Nc1cc(C(F)(F)F)cc(C(F)(F)F)c1)c1cnc(Cl)nc1C(F)(F)F,outcome,HaCat [1],inactive
same,max response,NIH3T3,-1.85%
same,outcome,HACAT [2],inactive
Nc1nc2c(c(N3CC[C@@H](N)C3)n1)CCCc1ccccc1-2,outcome,HaCat [1],inactive
same,max response,NIH3T3,-2.56%
same,outcome,HACAT [2],inactive
C#CCNCc1cc2cc(OCc3ccccc3)ccc2[nH]1,max response,HaCat [1],-12.3%
same,max response,NIH3T3,-24.7%
O=C(NCCN1CCN(c2cccc3ccc(O)cc23)CC1)c1ccc(F)cc1,max response,HaCat [1],-4.85%
same,max response,NIH3T3,3.66%
CC(C)(O)C(=O)N1CCN(c2ccc(C(F)(F)F)c(C3=C(c4c[nH]c5ccccc45)C(=O)NC3=O)c2)CC1,outcome,HaCat [1],inactive
same,max response,NIH3T3,-9.17%
same,outcome,HACAT [2],inactive
N#Cc1ccc(-c2ccc(S(=O)(=O)Nc3cccc(N)n3)cc2)cc1,outcome,HaCat [1],inactive
same,max response,NIH3T3,-2.42%
same,outcome,HACAT [2],inactive
Cc1cc(C)nc(SCC(=O)Nc2ncc(Cc3cccc4ccccc34)s2)n1,outcome,HaCat [1],inactive
same,max response,NIH3T3,-0.172%
same,outcome,HACAT [2],inactive
COc1cc(CCc2ccc(OCC=C(C)C)cc2)cc(OC)c1OC,outcome,HaCat [1],inactive
same,max response,NIH3T3,-1.52%
same,outcome,HACAT [2],inactive
NCCCC[C@H](NC(=O)[C@@H]1CCCN1C(=O)[C@@H]1CSSC[C@H](NC(=O)CNC(=O)CNC(=O)CN)C(=O)N[C@@H](Cc2ccc(O)cc2)C(=O)N[C@@H](Cc2ccccc2)C(=O)N[C@@H](CCC(N)=O)C(=O)N[C@@H](CC(N)=O)C(=O)N1)C(=O)NCC(N)=O (H-GGGCYFQNCPKG-NH2; disulfide 4-9),max response,KB-3-1,-6.41%
COc1ccc(C#Cc2ccc(C(=O)N3CCC[C@@H](CO)C3)cc2)cc1,max response,HaCat [1],1.97%
same,max response,NIH3T3,-25.7%
C/C=C/C=C/c1cc2c(C=O)c(O)c(CC=C(C)C)cc2o1,outcome,HaCat [1],inactive
same,max response,NIH3T3,1.86%
same,outcome,HACAT [2],inactive
CC1(C)CC[C@]2(C(=O)O[C@@H]3O[C@H](CO)[C@@H](O)[C@H](O)[C@H]3O)CC[C@]3(C)C(=CCC4[C@@]5(C)CC[C@H](O[C@@H]6O[C@H](C(=O)O)[C@H](O)[C@H](O)[C@H]6O)C(C)(C)C5CC[C@]43C)[C@@H]2C1 (some centres not stated),outcome,HaCat [1],inactive
same,max response,NIH3T3,-2.05%
same,outcome,HACAT [2],inactive [at 17.4 µM]
O=C(C1CCCCC1)N(CCN1CCN(c2ccccc2O)CC1)c1ccccn1,outcome,HaCat [1],inactive
same,outcome,HACAT [2],inactive
CC(=O)OC1CC2(C)C(CCC(C)C23Cc2c(O)cc(CO)c(C=O)c2O3)C(C)(C)C1O (configuration not stated),outcome,HaCat [1],inactive
same,max response,NIH3T3,1.46%
same,outcome,HACAT [2],inactive [at 17.4 µM]
COc1cc(/C=C/C(=O)NCCn2c(C(F)(F)F)cc3ccccc32)cc(OC)c1OC,max response,HaCat [1],-29.1%
same,max response,NIH3T3,-23.8%
C/C=C(/CC[C@@H](C)[C@H]1CC[C@H]2C3=CC[C@H]4[C@H](C)[C@@H](O)CC[C@]4(C)[C@H]3CC[C@]12C)C(C)C,max response,KB-3-1,-22.1%
C=C1CC2C3CCC4=CC(=O)C=C[C@]4(C)[C@@]3(F)[C@@H](O)C[C@]2(C)[C@@]1(O)C(=O)COC(C)=O (some centres not stated),max response,KB-3-1,3%
O=C(Nc1ccc(-n2nc(C(F)(F)F)cc2C(F)(F)F)cc1)c1ccncc1F,max response,HaCat [1],3.3%
same,max response,NIH3T3,2.03%
COc1cc2ncc(-c3ccccc3)nc2cc1OC,outcome,HaCat [1],inactive
same,outcome,NIH3T3,inactive
same,outcome,HACAT [2],inactive
C=C1C(=O)OC2CC(C)=C(C(C)CCCOC(C)=O)C(OC(=O)CC(C)CC)C12 (configuration not stated),max response,HaCat [1],-2.4%
same,max response,NIH3T3,-17.5%
